# From the supplement of paper PMC10981050
# “And” between values parts separate entries of the source, which are not always exact repeats. Identical values can stand only once. Counter-ions that a name gives are not always drawn.
# Legend:
# Assay in all cases: cell viability relative to vehicle control; higher = less cytotoxic
# Conditions in all cases: 10 µM
# K562 = test system: K562
# Procedure, shortened: (§1)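 CRISPR-edited mutant clones and isogenic wild-type clones from four leukaemia lines were screened against Selleck bioactive, kinase and epigenetic probe libraries, with identity-inconsistent compounds excluded. Each compound was acoustically dispensed at a single 10 µM dose into 384-well plates holding 2000 cells in 50 µL medium per well. After 48 h the supernatant was removed and CellTiter-Glo luminescence was read. Viability was expressed as percent of the on-plate vehicle control and analysed in Genedata Screener.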
# MARIMO = test system: MARIMO
# Procedure, shortened: as §1
# MOLM14 = test system: MOLM14
# Procedure, shortened: as §1
# OCI-AML2 = test system: OCI-AML2
# Procedure, shortened: as §1
Compound,cell viability (K562; SRSF2 genotype: SRSF2 P95H/wt),cell viability (K562; SRSF2 genotype: SRSF2 wt/wt) [%],cell viability (MARIMO; SRSF2 genotype: SRSF2 P95H/wt) [%],cell viability (MARIMO; SRSF2 genotype: SRSF2 wt/wt) [%],cell viability (MOLM14; SRSF2 genotype: SRSF2 P95H/wt) [%],cell viability (MOLM14; SRSF2 genotype: SRSF2 wt/wt) [%],cell viability (OCI-AML2; SRSF2 genotype: P95H/wt) [%],cell viability (OCI-AML2; SRSF2 genotype: wt/wt) [%]
O=S(=O)(NC1CCCCC1)c1ccc2c(c1)C(=NO)c1cc(S(=O)(=O)NC3CCCCC3)ccc1-2,80.3% and 92.9%,92.3,4.08,57.4,11.1,70.7,0.52,0.59
Cc1[nH]c2ccccc2c1CCNC(=O)c1cccs1,92% and 93.8%,100,90,97.2,106,99.4,94.5,97.4
CNC(=O)c1ccc(-c2cnc3ncc(Cc4ccc5ncccc5c4)n3n2)cc1F,95% and 101%,102,107,115,103,110,111,110
O=C(/C=C\n1cnc(-c2cc(C(F)(F)F)cc(C(F)(F)F)c2)n1)NNc1ccccn1 [Verdinexor (KPT-335)],11.8% and 21.6%,14.7,24.4,22.1,2.16,1.01,4.7,9.56
CC(C)S(=O)(=O)c1ccc2nccc(Nc3ccc4scnc4c3)c2c1,60.2% and 78.2%,63.7,101,108,75.2,78.2,83.2,88.5
COc1ccc2cc1Oc1ccc(cc1)C[C@H]1c3cc(c(OC)cc3CCN1C)Oc1c(O)c(OC)cc3c1[C@H](C2)N(C)CC3 [Fangchinoline],5.78% and 5.22%,5.07,12.1,1.57,0.48,0.53,0.4,0.56
Oc1ccc2ccccc2c1SSc1c(O)ccc2ccccc12,62.1% and 81.6%,83.9,32.7,29.7,18.9,29.6,31.8,31.2
O=C(c1ccc(Cl)cc1Cl)n1nnc2ccccc21,54.8% and 62.1%,70.3,48.4,46.2,59.3,49.6,37.9,29.3
COc1cccc(OC)c1C(=O)OCc1cc(O)ccc1O[C@@H]1O[C@H](CO)[C@@H](O)[C@H](O)[C@H]1O [Curculigoside],101% and 106%,106,110,104,105,105,115,109
CC(C)(N)C(=O)N[C@H](COCc1ccccc1)C(=O)N1CCC2(CC1)CN(S(C)(=O)=O)c1ccccc12 [Ibutamoren mesylate],91.5% and 97.4%,90,81.1,92,80.1,89.5,82.3,78.9
Nc1ccn([C@@H]2O[C@H](CO)[C@@H](O)[C@@H]2O)c(=O)n1 [Cytarabine hydrochloride],83.4% and 98.6%,94.9,28.6,30.5,7.14,1.49,6.92,8.04
CC1(C)S[C@@H]2[C@H](NC(=O)[C@H](NC(=O)N3CCN(S(C)(=O)=O)C3=O)c3ccccc3)C(=O)N2[C@H]1C(=O)O [Mezlocillin Sodium],100% and 98.1%,102,101,112,100,101,97.4,112
N=C(NCCCCCCNC(=N)NC(=N)Nc1ccc(Cl)cc1)NC(=N)Nc1ccc(Cl)cc1 [Chlorhexidine],14.9% and 12%,23,39.3,34.6,5.12,4.9,2.08,6.07
CCCC1CC(C(=O)NC(C(C)Cl)C2OC(SC)C(O)C(O)C2O)N(C)C1 (stereo unspecified) [Clindamycin alcoholate],104% and 98%,102,98.5,107,103,108,107,98.6
C#C[C@]1(O)CC[C@H]2[C@@H]3CCc4cc(O)ccc4[C@H]3CC[C@@]21C [Ethinyl Estradiol],71.9% and 69.8%,65,70.1,70,82.4,98.8,79.3,79.7
"COc1cc2oc(-c3ccccc3)cc(=O)c2c(OC)c1OC [5,6,7-Trimethoxyflavone]",109% and 110%,107,99.9,96.3,111,110,85.1,87.3
CC(COc1ccccc1Cc1ccccc1)N1CCCCC1 (stereo unspecified) [Benproperine phosphate],82.8% and 87.2%,91.3,70.4,78.5,82.5,88.2,93.7,84.7
COc1cc(N2CCC(N3CCN(C)CC3)CC2)ccc1Nc1ncnc(Nc2ccccc2S(=O)(=O)C(C)C)n1,84.8% and 91%,80.8,56.7,48.3,28.4,31.1,12.6,21.9
COc1ccc(-c2cc(=O)c3c(OC)c(OC)c(OC)c(OC)c3o2)cc1OC [Nobiletin (Hexamethoxyflavone)],94.6% and 90.6%,92.6,79.1,82.1,83.3,81.3,74.5,81.5
CC(C)(Oc1ccc(Cl)cc1)C(=O)OCCOC(=O)c1cccnc1 [Etofibrate],96% and 91.7%,95.4,93.2,100,94.7,101,83.5,77.5
C[C@H](CCC(=O)O)[C@H]1CC[C@H]2[C@@H]3CC[C@@H]4C[C@H](O)CC[C@]4(C)[C@H]3CC[C@]12C [Lithocholic acid],102% and 101%,101,106,113,98.9,104,107,112

Compound,cell viability (K562; SRSF2 genotype: SRSF2 P95H/wt),cell viability (K562; SRSF2 genotype: SRSF2 wt/wt) [%],cell viability (MARIMO; SRSF2 genotype: SRSF2 P95H/wt) [%],cell viability (MARIMO; SRSF2 genotype: SRSF2 wt/wt) [%],cell viability (MOLM14; SRSF2 genotype: SRSF2 P95H/wt) [%],cell viability (MOLM14; SRSF2 genotype: SRSF2 wt/wt) [%],cell viability (OCI-AML2; SRSF2 genotype: P95H/wt) [%],cell viability (OCI-AML2; SRSF2 genotype: wt/wt) [%]
COC(=O)c1ccc(O)cc1 [Methyl 4-hydroxybenzoate],93% and 82.6%,88.2,90.5,94.1,91.9,95.5,91.2,90.5
C=C[C@@]1(C)CC(=O)[C@]2(O)[C@@]3(C)[C@@H](O)CCC(C)(C)[C@@H]3[C@H](O)[C@H](OC(C)=O)[C@@]2(C)O1 [Forskolin],96.8% and 104%,94,99,88.6,92.6,101,105,96.1
"O=C1CCc2ccc(O)cc2N1 [7-Hydroxy-3,4-dihydrocarbostyril]",110% and 104%,102,105,112,107,103,101,107
Cc1oc2nc3c(c(NC(=O)CN4CCCC4=O)c2c1C)CCCC3 [Coluracetam],95.4% and 96.3%,105,93.7,104,103,103,94.9,99.4
COc1cc(N2CCC(N3CCN(C)CC3)CC2)ccc1Nc1ncc(Cl)c(Nc2ccccc2S(=O)(=O)C(C)C)n1,78.8% and 75.5%,72.5,36.4,30.1,7.58,12.7,7.82,16.6
COc1ccc2[nH]c(=O)oc2c1 [Coixol],94.8% and 103%,95,97.8,96.3,103,98.2,102,93.9
CCOC(=O)c1ncn2c1CN(C)C(=O)c1cc(F)ccc1-2 [Flumazenil],107% and 101%,108,95.9,107,106,101,94,103
COc1ccc(COc2ccc(CC#N)cc2)cc1,103%,97.9,96.4,108,114,110,96.3,82.9
COCCOc1nc(-c2ccc(Cl)c(Cl)c2)n(-c2ccc(NC(=O)CCl)cc2)n1 [MI-2 (MALT1 inhibitor)],16% and 8.54%,6.61,0.5,0.7,0.48,0.53,0.42,0.46
CNc1nc(Nc2cnn(C3CCN(C4COC4)CC3F)c2Cl)ncc1C(F)(F)F (stereo unspecified),89.6% and 89%,91.7,76.2,80.1,38.2,36.4,46.3,47.6
Cc1ccc(O)c([C@H](CCN(C(C)C)C(C)C)c2ccccc2)c1 [Tolterodine tartrate (Detrol LA)],80.3% and 94%,87.2,75.7,81.6,70,83.4,88.6,84
C/C=C(/C)C(=O)O[C@H]1c2cc(OC)c(OC)c(OC)c2-c2c(cc3c(c2OC)OCO3)C[C@H](C)[C@]1(C)O [Schisantherin B],98.1% and 96.8%,93.7,93,94.1,82.8,92.6,97.1,97
C[C@]12CC[C@@H]3c4ccc(O)cc4CC[C@H]3[C@@H]1CCC2=O [Estrone],100% and 92.7%,103,94.5,96.6,101,99.1,101,113
COC(=O)c1cc(OC)c(O)c(OC)c1 [Methyl syringate],101% and 87.8%,91.2,94,102,89.2,92.3,96.8,101
CCCCC(C=O)NC(=O)C(CC(C)C)NC(=O)C(CC(C)C)NC(C)=O (stereo unspecified),1.41% and 2.62%,1.86,1.3,1.7,0.23,0.15,0.23,1.17
O.O.O.O.O.O.O.[Cl][La]([Cl])[Cl] [Lanthanum(III) chloride heptahydrate],107% and 102%,102,109,114,107,104,99.2,99.4
CNS(=O)(=O)Nc1nccc(Cc2c(C)c3ccc(Oc4ncccn4)cc3oc2=O)c1F,59.5% and 66.4%,72.2,36,36.9,44.7,30.6,37.6,40.4
CC1=NN(c2ccccc2)C(=O)C1 [Edaravone (MCI-186)],107% and 105%,107,111,108,96.3,109,116,103
CC(COc1ccccc1)N(CCCl)Cc1ccccc1 (stereo unspecified) [Phenoxybenzamine HCl],66.1% and 73.8%,63.2,67.3,72.5,57.5,62.7,54.4,62.1
CC(C)n1c(/C=C/C(O)CC(O)CC(=O)O)c(-c2ccc(F)cc2)c2ccccc21 (stereo unspecified) [Fluvastatin sodium (Lescol)],80.8% and 90.5%,69.6,45.5,46.6,77.7,89.3,36.8,46.5
COCCNc1cc(NC(=O)N2CCCc3cc(CN4CCN(C)CC4=O)c(C=O)nc32)ncc1C#N,94% and 103%,89.4,96.9,106,100,98.2,112,109
